From ChEMBL document CHEMBL2218924, “A broad activity screen in support of a chemogenomic map for kinase signalling research and drug discovery” (Biochem J, 2013) come the findings set out here.

Experiment [1] deals with T1, Muscle, skeletal receptor tyrosine-protein kinase (Homo sapiens) (UniProt O15146).
T1 sequence (whole entry): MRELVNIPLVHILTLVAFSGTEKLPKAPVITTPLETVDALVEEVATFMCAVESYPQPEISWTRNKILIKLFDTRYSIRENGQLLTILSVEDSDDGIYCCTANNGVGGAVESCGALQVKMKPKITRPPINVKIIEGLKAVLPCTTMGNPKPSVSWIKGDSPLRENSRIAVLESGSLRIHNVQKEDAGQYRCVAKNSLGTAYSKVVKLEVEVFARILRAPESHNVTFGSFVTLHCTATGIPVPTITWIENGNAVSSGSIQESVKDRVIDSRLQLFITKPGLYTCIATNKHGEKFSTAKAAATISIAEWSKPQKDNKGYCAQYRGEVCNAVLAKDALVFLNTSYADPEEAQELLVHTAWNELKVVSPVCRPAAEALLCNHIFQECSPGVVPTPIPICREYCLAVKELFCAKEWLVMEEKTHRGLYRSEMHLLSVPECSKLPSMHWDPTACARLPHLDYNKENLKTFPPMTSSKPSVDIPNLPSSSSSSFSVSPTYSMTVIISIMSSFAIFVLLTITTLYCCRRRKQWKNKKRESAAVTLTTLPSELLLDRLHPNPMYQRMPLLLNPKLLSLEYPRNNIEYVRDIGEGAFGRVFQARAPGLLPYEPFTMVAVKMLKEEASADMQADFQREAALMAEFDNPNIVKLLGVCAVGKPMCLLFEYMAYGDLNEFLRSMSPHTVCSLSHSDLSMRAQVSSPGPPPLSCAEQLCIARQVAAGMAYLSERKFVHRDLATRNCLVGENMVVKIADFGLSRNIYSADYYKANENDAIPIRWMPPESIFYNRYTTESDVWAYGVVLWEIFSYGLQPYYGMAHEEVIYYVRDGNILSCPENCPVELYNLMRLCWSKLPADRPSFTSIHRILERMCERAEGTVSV
To be noted: at 1 µM.

Experiment [2] addresses T1, Muscle, skeletal receptor tyrosine-protein kinase (Homo sapiens). The conditions noted are these: at 10 µM.
Experiment [3] deals with T2, Serine/threonine-protein kinase Nek11 (Homo sapiens) (UniProt Q8NG66).
T2 sequence (whole entry): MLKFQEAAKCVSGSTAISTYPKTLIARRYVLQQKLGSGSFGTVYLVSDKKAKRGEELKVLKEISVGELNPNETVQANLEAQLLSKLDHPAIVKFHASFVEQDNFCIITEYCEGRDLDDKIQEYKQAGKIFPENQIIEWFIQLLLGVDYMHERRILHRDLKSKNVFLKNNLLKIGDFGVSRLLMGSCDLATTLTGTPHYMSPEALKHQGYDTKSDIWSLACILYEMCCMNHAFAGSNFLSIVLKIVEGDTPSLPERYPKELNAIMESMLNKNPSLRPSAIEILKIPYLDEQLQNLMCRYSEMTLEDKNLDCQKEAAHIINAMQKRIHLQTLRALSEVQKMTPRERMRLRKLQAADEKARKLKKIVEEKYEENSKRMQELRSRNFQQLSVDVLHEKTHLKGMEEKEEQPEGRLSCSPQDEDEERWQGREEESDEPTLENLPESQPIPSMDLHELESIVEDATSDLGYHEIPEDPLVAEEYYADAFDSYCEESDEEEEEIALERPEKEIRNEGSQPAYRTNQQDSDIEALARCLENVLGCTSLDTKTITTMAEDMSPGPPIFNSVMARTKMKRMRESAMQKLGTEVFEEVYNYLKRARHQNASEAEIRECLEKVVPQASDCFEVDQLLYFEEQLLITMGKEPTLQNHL
To be noted: at 1 µM.

Experiment [4] deals with T2, Serine/threonine-protein kinase Nek11 (Homo sapiens). To be noted: at 10 µM.
The target in experiment [5] is T3, Serine/threonine-protein kinase Nek2 (Homo sapiens) (UniProt P51955).
T3 sequence (whole entry): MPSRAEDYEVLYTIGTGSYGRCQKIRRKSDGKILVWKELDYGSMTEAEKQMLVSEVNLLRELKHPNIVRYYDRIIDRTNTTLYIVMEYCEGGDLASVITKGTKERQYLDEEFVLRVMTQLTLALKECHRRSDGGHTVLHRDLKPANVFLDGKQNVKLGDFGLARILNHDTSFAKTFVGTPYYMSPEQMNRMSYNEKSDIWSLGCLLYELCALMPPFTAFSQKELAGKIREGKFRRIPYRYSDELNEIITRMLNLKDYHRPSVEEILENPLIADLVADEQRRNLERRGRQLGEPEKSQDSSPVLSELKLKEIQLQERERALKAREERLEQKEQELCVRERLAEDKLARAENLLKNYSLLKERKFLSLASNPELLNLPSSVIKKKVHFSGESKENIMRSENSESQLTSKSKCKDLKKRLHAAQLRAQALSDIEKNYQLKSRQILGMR
To be noted: at 1 µM.

In experiment [6] the target is T3, Serine/threonine-protein kinase Nek2 (Homo sapiens). The conditions noted are these: at 10 µM.
The target of experiment [7] is Serine/threonine-protein kinase tousled-like 2 (Homo sapiens) (UniProt Q86UE8). The conditions noted are these: at 1 µM.
Experiment [8] has the same target. To be noted: at 10 µM.
Experiment [9] deals with T4, Serine/threonine-protein kinase Nek3 (Homo sapiens) (UniProt P51956).
T4 sequence (whole entry): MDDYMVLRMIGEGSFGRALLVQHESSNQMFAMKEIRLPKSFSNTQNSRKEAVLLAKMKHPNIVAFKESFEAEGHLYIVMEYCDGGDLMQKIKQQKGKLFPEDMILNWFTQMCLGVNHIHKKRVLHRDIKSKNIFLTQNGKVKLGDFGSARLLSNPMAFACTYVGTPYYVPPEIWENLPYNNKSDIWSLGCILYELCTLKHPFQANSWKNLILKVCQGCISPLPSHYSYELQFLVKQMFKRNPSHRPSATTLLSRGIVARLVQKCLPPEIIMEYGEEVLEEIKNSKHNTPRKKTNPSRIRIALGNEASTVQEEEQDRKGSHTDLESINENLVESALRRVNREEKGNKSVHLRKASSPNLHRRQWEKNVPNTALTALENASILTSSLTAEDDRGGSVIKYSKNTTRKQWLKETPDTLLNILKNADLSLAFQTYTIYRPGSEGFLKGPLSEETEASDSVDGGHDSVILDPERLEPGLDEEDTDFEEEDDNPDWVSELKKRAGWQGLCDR
The conditions noted are these: at 1 µM.

The target of experiment [10] is T4, Serine/threonine-protein kinase Nek3 (Homo sapiens). To be noted: at 10 µM.

Structures are written as SMILES.

The residual activity is the signal under treatment as a percentage of the control signal.

Serine/threonine-protein kinase tousled-like 2 (Homo sapiens), sequence (Q86UE8 whole entry, looked up): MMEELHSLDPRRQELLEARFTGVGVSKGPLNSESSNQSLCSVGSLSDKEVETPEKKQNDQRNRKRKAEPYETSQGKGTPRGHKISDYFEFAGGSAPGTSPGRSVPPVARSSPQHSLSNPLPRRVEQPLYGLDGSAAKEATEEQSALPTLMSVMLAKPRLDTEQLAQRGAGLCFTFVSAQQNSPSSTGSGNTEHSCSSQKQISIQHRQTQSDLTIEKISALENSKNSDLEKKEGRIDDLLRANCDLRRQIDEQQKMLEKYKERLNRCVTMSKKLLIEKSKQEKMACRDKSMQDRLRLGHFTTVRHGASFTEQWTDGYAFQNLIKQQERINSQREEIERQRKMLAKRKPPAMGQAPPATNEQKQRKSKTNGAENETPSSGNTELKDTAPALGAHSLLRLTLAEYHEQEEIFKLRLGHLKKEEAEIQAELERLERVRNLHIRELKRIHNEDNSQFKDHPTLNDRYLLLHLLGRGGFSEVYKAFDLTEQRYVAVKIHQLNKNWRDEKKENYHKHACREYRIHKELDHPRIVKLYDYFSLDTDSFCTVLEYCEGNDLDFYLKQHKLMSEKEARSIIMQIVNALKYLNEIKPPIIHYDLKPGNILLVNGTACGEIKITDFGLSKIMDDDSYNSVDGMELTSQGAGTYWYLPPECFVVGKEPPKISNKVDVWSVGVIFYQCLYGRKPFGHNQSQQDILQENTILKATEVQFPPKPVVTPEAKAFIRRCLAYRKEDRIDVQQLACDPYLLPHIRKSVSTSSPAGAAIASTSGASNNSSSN

In the case of `COc1ccc(Cl)cc1NC(=O)Nc1cc(C)nc2ccccc12`, the residual activity came out at 97% in experiment [1]; 71% in [2]; 79% in [3]; 93% in experiment [4]; 78% in [5]; 86% in experiment [6]. The residual activity in [7] was determined as 97%; in [8], 95%.

On to `CCN1/C(=C/C(C)=O)Sc2ccc(OC)cc21`, for which the residual activity in [1] worked out at 82%; in [2], 75%; in experiment [3], 49%; in [4], 60%.

Consider `CCCCc1c(-c2ccc(OC)cc2)[nH]c2nccnc12`, for which the residual activity in [1] was determined as 88%; in experiment [2] it was 87%; in [3], 80%; in experiment [4], 81%; in experiment [6] it was 83%; in experiment [9], 87%. Further, the values for the residual activity in experiment [7] and in experiment [8] were 87% and 86%, respectively.

Regarding `CN(C)S(=O)(=O)c1ccc2c(c1)/C(=C/c1cc3c([nH]1)CCCC3)C(=O)N2`, the residual activity in [1] was 53%; in experiment [2] it was 47%; in experiment [3] it was 47%; in [4] it was 63%; in experiment [5], 97%; in experiment [6], 100%. Besides, the residual activity in experiment [9] worked out at 88%; in experiment [10], 94%; in experiment [7], 98%; in experiment [8], 95%.

As for `O=C1Nc2ccccc2/C1=C\c1c(Cl)[nH]c2ccccc12`, the residual activity in [1] turned out to be 78%; in experiment [2], 70%; in experiment [3], 64%; in experiment [4] it was 29%; in experiment [6] it was 77%; in experiment [9], 82%. Moreover, the residual activity in experiment [8] turned out to be 76%.

As for `O=c1cc(N2CCOCC2)oc2c1ccc1ccccc12`, the residual activity in experiment [1] was found to be 100%; in experiment [2], 87%; in experiment [3], 98%; in experiment [4], 75%; in experiment [5], 79%; in experiment [6], 84%. Also, the residual activity was found to be 79% in experiment [10], 101% in [7] and 92% in [8].

Turning to `c1ccc(-c2cnc(Nc3ccc(OCCN4CCCC4)cc3)s2)cc1`, the residual activity in experiment [1] turned out to be 4%; in experiment [2], 0%; in experiment [3], 81%; in experiment [4], 76%; in experiment [9], 115%; in [10], 76%. For the same compound, the values for the residual activity in experiment [7] and in [8] were 105% and 81%, respectively.

As for `CCN(CC)CCNC(=O)c1c(C)[nH]c(/C=C2\C(=O)Nc3ccc(Cl)cc32)c1C`, the residual activity in [1] was found to be 3%; in experiment [2], 0%; in [3], 80%; in experiment [4] it was 31%; in [5] it was 67%; in [6], 18%. The residual activity in experiment [7] is 69%; in experiment [8], 14%.

As to `O=C1NC(=O)c2c1c1c3ccccc3[nH]c1n1cncc21`, the residual activity in experiment [1] came to 72%; in experiment [2], 55%; in [3], 36%; in experiment [4], 34%; in experiment [5], 77%; in [6], 63%. Moreover, the residual activity amounted to 77% in experiment [9], 86% in [10], 74% in experiment [7] and 58% in experiment [8].

`CC(C)(C)n1nc(Cc2cccc3ccccc23)c2c(N)ncnc21`: the residual activity in [1] came out at 121%; in [2], 76%; in experiment [3], 91%; in experiment [4], 82%; in experiment [5] it was 78%; in [6], 97%. Moreover, the residual activity amounted to 108% in [9], 105% in experiment [10], 104% in [7] and 97% in [8].

`Nc1n[nH]c2nc3ccccc3nc12`: the residual activity in experiment [1] worked out at 76%; in [2] it was 87%; in experiment [3], 70%; in [4], 80%; in experiment [5], 115%; in [6] it was 81%. The residual activity in experiment [9] was 80%; in experiment [10] it was 83%; in [7], 91%; in experiment [8] it was 81%.

Take `COc1ccc2c(c1)c(C1=C(c3c[nH]c4ccccc34)C(=O)NC1=O)cn2CCCN(C)C`: the residual activity in [1] was found to be 96%; in [2], 65%; in experiment [3], 50%; in experiment [4], 48%; in experiment [5], 76%; in [7] it was 21%. For the same compound, the residual activity in [8] was determined as 2%.
